We go through one molecule from the supplement of paper PMC4466140.

For the first experiment, the target named is SpBzz1-D2. Put plainly: SPOT peptide array binding signal intensity (averaged, normalized) (arbitrary units (background-subtracted, floor 0; scale differs between SH3 domains)); higher = stronger binding of the SH3 domain to the peptide. In a few lines: (§1)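 The binding signal is the normalized, background-subtracted spot intensity averaged over replicates; its arbitrary units differ between domains. It was obtained by incubating 10 μg/ml GST-fused SH3 domains from four yeast species overnight at 4°C in TBS-based blocking buffer on cellulose membranes with synthetic 15-mer peptides, cysteines replaced by serines, then detecting with anti-GST antibody, HRP anti-mouse secondary and luminol.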
As to VRVKKRPLIRPLNSS, the “SPOT peptide array binding signal intensity” value is not above 0.

Another experiment deals with SpCyk3. The description is as above. Put shortly: as §1
For the molecule VRVKKRPLIRPLNSS, the “SPOT peptide array binding signal intensity” value is not above 0.

Another experiment addresses SpHof1. The description is as above. Put shortly:
as §1
In the case of VRVKKRPLIRPLNSS, the “SPOT peptide array binding signal intensity” value was found to be 188.

The target in a further experiment is SpHof1-2. Described as above. In a few lines:
as §1
On to VRVKKRPLIRPLNSS, for which the “SPOT peptide array binding signal intensity” value worked out at 12.5.

Another experiment addresses SpHof1-3. Described as above. In a few lines:
as §1
For VRVKKRPLIRPLNSS, the “SPOT peptide array binding signal intensity” value was found to be 373.

Another experiment deals with SpHse1. The description is as above. In a few lines: as §1
On to VRVKKRPLIRPLNSS, for which the “SPOT peptide array binding signal intensity” value stood at 279.

Another experiment concerns the target SpLsb1. Described as above. In a few lines:
as §1
Regarding VRVKKRPLIRPLNSS, the “SPOT peptide array binding signal intensity” value amounted to 14.5.

A further experiment addresses SpLsb4. The description is as above. In a few lines:
as §1
Consider VRVKKRPLIRPLNSS, for which the “SPOT peptide array binding signal intensity” value came to 135.

Another experiment addresses SpMyo1. The description is as above. In a few lines: as §1
As to VRVKKRPLIRPLNSS, the “SPOT peptide array binding signal intensity” value worked out at 5.5.

A further experiment has as its target SpNbp2. The description is as above. Put shortly: as §1
For VRVKKRPLIRPLNSS, the “SPOT peptide array binding signal intensity” value worked out at 773.

Another experiment concerns the target SpPex13. Described as above. In a few lines:
as §1
As to VRVKKRPLIRPLNSS, the “SPOT peptide array binding signal intensity” value was 17.

For another experiment, the target named is SpRvs167. The experiment is described as above. Put shortly: as §1
Turning to VRVKKRPLIRPLNSS, the “SPOT peptide array binding signal intensity” value stood at 3.67.

For a further experiment, the target named is SpSla1-D1-D2. Described as above. Put shortly: as §1
As to VRVKKRPLIRPLNSS, the “SPOT peptide array binding signal intensity” value is not above 0.

Another experiment has as its target SpSla1-D3. Described as above. Put shortly: as §1
VRVKKRPLIRPLNSS: the “SPOT peptide array binding signal intensity” value amounted to 2.
